# RPL19A-GFP yeast: modulators of TOR pathway RPL19A-GFP in S. cerevisiae. S. cerevisiae RPL19A-GFP strain, flow cytometry, 3 h; active compounds read low. percent response vs DMSO, % at 10 µM. AID 2025. hit rate 0.3% among 330,000;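 active means percent response vs DMSO below 50%; inconclusive means fewer than 70 events counted for the yeast strain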;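 further: median channel GFP fluorescence of the barcoded RPL19A-GFP strain; ratio of sample median GFP to plate DMSO average so 100% = DMSO; lower means less RPL19A-GFP as with rapamycin TOR inhibition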
# CIT2 TOR yeast: alters CIT2-GFP fluorescence in TOR pathway yeast screen | S. cerevisiae CIT2-GFP strain, flow cytometry, 3 h; 100 means same as DMSO wells | GFP response vs DMSO, % at 10 µM | hit rate 0.065% among 320,000 | AID 2029;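 active means GFP response relative to DMSO above a set limit, near the screen mean plus 3 SD, cut at about 150% in these data; inconclusive means Fewer than 70 cells measured for a yeast strain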;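 further: ratio of well median GFP fluorescence to mean of DMSO wells on the plate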
# MEP2 TOR yeast: yeast TOR pathway MEP2-GFP modulation; S. cerevisiae MEP2-GFP strain, flow cytometry GFP, 3 h; 100% = DMSO control level; GFP response vs DMSO, % at 10 µM; hit rate 0.51% among 330,000;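 active means GFP response versus DMSO above a set limit, roughly screen mean plus 3 SD, cut at about 180% in these data; inconclusive means fewer than 70 cells counted for a yeast strain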;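 further: median GFP fluorescence of the barcode-gated MEP2-GFP cells per well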
# DSG3 Ab inh: human desmoglein-3 autoantibody binding inhibition. DSG3-coupled beads, scFv-anti-DSG3-GFP binding, flow cytometry; active compounds read low. binding (percent of control), % at 10 µM. hit rate 0.48% among 310,000;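 active means binding more than 3 SD below its plate's average and above zero; inconclusive means below that plate limit but binding exactly zero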;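 further: hits lower antibody fragment binding to DSG3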
# Target sequence (P32926 whole entry, looked up, the tested form may be a part): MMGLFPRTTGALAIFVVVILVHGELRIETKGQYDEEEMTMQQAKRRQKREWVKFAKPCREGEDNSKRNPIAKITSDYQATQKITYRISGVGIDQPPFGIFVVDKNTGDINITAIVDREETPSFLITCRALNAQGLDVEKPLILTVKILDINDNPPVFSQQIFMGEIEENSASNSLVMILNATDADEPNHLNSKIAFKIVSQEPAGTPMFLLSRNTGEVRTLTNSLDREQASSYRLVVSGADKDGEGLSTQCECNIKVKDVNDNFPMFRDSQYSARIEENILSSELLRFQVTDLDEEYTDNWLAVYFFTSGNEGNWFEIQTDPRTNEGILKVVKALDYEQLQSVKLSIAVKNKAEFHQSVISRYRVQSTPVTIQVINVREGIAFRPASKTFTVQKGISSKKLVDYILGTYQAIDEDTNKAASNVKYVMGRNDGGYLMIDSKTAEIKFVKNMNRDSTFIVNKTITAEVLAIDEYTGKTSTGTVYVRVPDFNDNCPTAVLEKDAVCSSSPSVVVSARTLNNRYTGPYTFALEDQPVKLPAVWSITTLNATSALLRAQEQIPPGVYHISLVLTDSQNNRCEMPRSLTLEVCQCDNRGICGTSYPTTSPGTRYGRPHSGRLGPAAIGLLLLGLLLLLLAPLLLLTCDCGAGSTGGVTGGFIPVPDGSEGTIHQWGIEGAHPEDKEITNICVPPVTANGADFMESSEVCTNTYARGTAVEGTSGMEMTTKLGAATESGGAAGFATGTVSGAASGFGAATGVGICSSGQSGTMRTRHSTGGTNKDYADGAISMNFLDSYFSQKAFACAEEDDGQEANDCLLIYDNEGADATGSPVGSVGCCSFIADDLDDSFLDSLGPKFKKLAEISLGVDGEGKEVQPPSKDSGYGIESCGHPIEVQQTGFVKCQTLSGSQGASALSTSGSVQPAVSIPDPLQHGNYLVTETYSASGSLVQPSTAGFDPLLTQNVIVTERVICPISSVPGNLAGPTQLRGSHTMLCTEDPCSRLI
# AGP1-GFP MLPCN: modulators of TOR pathway AGP1-GFP in S. cerevisiae; hit rate 0.02% among 320,000; S. cerevisiae AGP1-GFP multiplex flow cytometry, 3 h; GFP as percent of DMSO wells; GFP response vs DMSO, % at 10 µM;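 active means GFP response relative to DMSO above a set limit, near screen average plus 3 SD, cut at about 150% in these data; inconclusive means fewer than 70 cells counted for the yeast strain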;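 further: median GFP channel fluorescence of the gated AGP1 strain per well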
# LAP4-GFP MLPCN: alters LAP4-GFP fluorescence in TOR pathway yeast screen; AID 2023; GFP response vs DMSO, % at 10 µM; hit rate 0.34% among 320,000; S. cerevisiae LAP4-GFP multiplex, flow cytometry GFP, 3 h; median GFP as percent of DMSO wells;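 active means GFP response vs DMSO above a set limit, about the screen mean plus 3 SD, cut at about 150% in these data; inconclusive means under 70 cell events counted for the yeast strain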
# An asterisk follows results filed as active; ? = inconclusive; . = no result given; [ ] = remark or other dose. Hits are enriched below; roughly 1.2% of the tested compounds scored in any of these assays.
SMILES,RPL19A-GFP yeast,CIT2 TOR yeast,MEP2 TOR yeast,DSG3 Ab inh,AGP1-GFP MLPCN,LAP4-GFP MLPCN
COC(=O)c1ccc(C(=O)OC)c(NC(=O)COC(=O)c2ccccc2OC)c1,104,107,96,-8.0*,102,98
Nc1ccc(N)c(C(=O)O)c1,105,98,99,51*,108,98
NNc1nc2c(-c3ccc(Cl)cc3)nnn2c2ccccc12,72,63,116,68*,17,120
Nc1nc(N)c2c(n1)CCCC2,98,97,101,90,96,96
CC(=O)Nc1ccc(C(=O)N/N=C/c2cc(Br)cc(Br)c2O)cc1,103,109,101,89,110,103
CC(C)c1nc(C(=O)N2CCCC(N3CCN(c4cccc(Cl)c4)CC3)C2)cs1 (configuration not stated),102,107,89,103,94,73
CC(=O)Oc1c(C)cc(Cl)cc1C(=O)Nc1ccc([N+](=O)[O-])cc1Cl,104,153*,152,91,100,113
CCN(CC)c1ccc(/C=C/c2cc(-c3ccccc3)c3ccccc3n2)cc1,30*[may fluoresce violet],?,?,?,?,?
N#Cc1c(NCCCO)nc(-c2ccco2)c2c1CCCC2,93,?,243*[may fluoresce violet],108,17,103
CCCc1cc(NCC2CCCO2)n2c(nc3ccccc32)c1C#N (configuration not stated),30*[may fluoresce violet],?,537*[may fluoresce violet],.,.,125
COC(=O)c1ccc(CO/N=C/c2ccc(OC)cc2OC)cc1,65,?,217*[may fluoresce violet],104,17,76
C[C@@]12C(=O)Nc3ccccc3C(=O)N1[C@H]1c3cc(Br)ccc3OC[C@@H]1[C@@H]2c1ccccc1,99,98,89,101,84,130
CCN(CC)S(=O)(=O)c1ccc(Nc2ccc(-c3ccc4c(c3)OCCO4)nn2)cc1,94,97,98,101,95,95
COc1ccc(N2C(=O)CSC2c2ccc(F)cc2)cc1 (configuration not stated),104,100,117,102,100,119
CCC(C)NC(=O)C1(N2C(=O)c3ccccc3C2=O)CCCC1 (configuration not stated),.,.,.,112,.,.
COC(=O)c1ccc(CSc2nc3scc(-c4cccs4)c3c(=O)[nH]2)o1,39*[may fluoresce violet],?,178*[may fluoresce violet],99,?,104
CCC(=O)N1c2ccc(S(=O)(=O)CCC(=O)Nc3nccs3)cc2CC1C (configuration not stated),29*[may fluoresce violet],?,?,67,?,?
Cc1cc(-c2cc(C(=O)NC3CCCC3)on2)nc(NCC2CC2)n1,97,98,93,101,82,125
CCCCNC(=O)C1CC(=O)N(CCc2ccccc2)C1 (configuration not stated),98,103,99,94,105,106
CCNC(=O)C(C)Sc1ccc(Cl)cc1 (configuration not stated),48*[may fluoresce violet],?,351*[may fluoresce violet],73,?,88
CCOC(=O)N1CCN(c2cc(=O)n(C3CCCCC3)c(=O)[nH]2)CC1,62,?,266*[may fluoresce violet],107,?,60
O=C(COc1ccc(S(=O)(=O)N2CCCCC2)cc1)NCc1ccncc1,100,103,100,61*,104,100
Clc1ccc(-c2nc3cc(CN4CCCCC4)ccc3o2)cc1,103,93,101,72*,93,85
CCOC(=O)COc1ccc2c(c1)c(C(C)=O)c(C)n2-c1ccccc1,98,95,104,103,93,99
COc1ccc(CNC(=O)CN(C)S(=O)(=O)c2ccc(Br)s2)cc1,92,95,97,?,90,85
SMILES,RPL19A-GFP yeast,CIT2 TOR yeast,MEP2 TOR yeast,DSG3 Ab inh,AGP1-GFP MLPCN,LAP4-GFP MLPCN
Cc1cc(C(F)(F)F)nc(SCCN2CCCCC2)c1C#N,96,100,95,113,96,91
O=C(COC(=O)c1cccc(-n2cnnn2)c1)c1ccc(F)c(F)c1,.,.,.,98,.,.
CN(CC(=O)Nc1ccccc1Cl)C(=O)COC(=O)/C=C/c1cccc(C(F)(F)F)c1,102,112,109,110,112,107
Cc1oc2c(CN3CCCC(C)C3)c(O)ccc2c(=O)c1-c1ccccc1 (configuration not stated),50,94,253*,97,56,99
CCOC(=O)CN1C(=O)S/C(=C\c2ccc(-c3ccc(C(=O)O)c(Cl)c3)o2)C1=O,104,94,112,107,90,96
CCCCOC(=O)c1ccc(NC(=S)NC(=O)c2c(Cl)cnn2CC)cc1,39*[may fluoresce violet],?,406*[may fluoresce violet],107,.,83
COc1ccc(C(=O)Oc2ccc(/C=N/NC(=O)c3ccccc3OC)cc2[N+](=O)[O-])cc1,102,105,195*,-5.1*,100,117
O=C(N/N=C/C(Br)=C/c1ccccc1)C(O)c1ccccc1 (configuration not stated),63,?,121,100,27,97
COc1ccccc1-c1nc(C(=O)NCC2CCCO2)cc2c1[nH]c1ccccc12 (configuration not stated),96,96,100,77*,96,97
C[C@@H]1CN([C@H](C)CO)C(=O)CCCn2nncc2CO[C@H]1CN(C)Cc1cccc(C(F)(F)F)c1,.,.,.,104,.,.
Cc1ccccc1C(=O)Nc1cccc(NC(=S)NC(=O)c2cccs2)c1,97,98,108,109,92,99
CC(OC(=O)c1cc(S(=O)(=O)N2CCOCC2)ccc1Br)C(=O)N1CCOCC1 (configuration not stated),103,94,101,106,105,107
CCCc1cc(NCCN(C)C)n2c(nc3ccccc32)c1C#N,98,91,99,116,99,92
NC(=O)C1(Nc2ccc(-c3ccc(Cl)cc3)cc2)CCCC1,.,.,.,54*,.,.
COc1ccccc1NC(=S)N1CCC(c2nc3cc(C)c(C)cc3[nH]2)CC1,59,?,300*[may fluoresce violet],104,?,98
Cc1nn(Cc2c(Cl)cccc2Cl)c(C)c1C(=O)NCc1ccc(C)n1C,54,?,216*[may fluoresce violet],107,.,100
O=C(Nc1ccccc1Cl)NC1(C(=O)NCC2CCCO2)CCCCC1 (configuration not stated),100,105,99,.,105,102
COCCn1c(-c2ccc(-c3ccc([N+](=O)[O-])cc3Br)o2)nc2c1c(=O)[nH]c(=O)n2CC(C)C,108,99,95,78*,98,100
CC(Nc1nc(-c2ccc(F)cc2)cs1)c1nc2cc(Cl)c(Cl)cc2n1CCCO (configuration not stated),99,101,92,87*,102,101
O=C1c2ccccc2C(=O)N1CCCn1ccnc1,104,104,106,91*,100,100
COc1ccc(-n2cc(C(=O)O)c3ccccc3c2=O)cc1,99,.,99,93,96,93
Cc1cccc(CNC(=O)CCn2ccc3cc(S(=O)(=O)N4CCCC4)ccc32)c1,17*[may fluoresce violet],?,161,101,?,67

# Bioassay records from PubChem BioAssay.
